Laboratory results: PubChem BioAssay (EPA / NIEHS)
Records with an inconclusive call do not appear. The source made the active and inactive calls. The calls were made as follows: active = hit-call score of the fitted dose curve at least 0.9, where 1 is the maximum; inconclusive = response in the unintended direction; inactive = score below 0.9.

Tests used:
[1] = biological target: rat Adrenergic, Alpha 1, Non-selective Receptor (Adra1), Adra1a (gene 29412) (UniProt P43140); test: NVS_GPCR_rAdra1_NonSelective: NovaScreen (NVS) G Protein-Coupled Receptor Assay for rat Adrenergic, Alpha 1, Non-selective Receptor (Adra1) (AID 2283289)
Chain of rat Adrenergic, Alpha 1, Non-selective Receptor (Adra1), Adra1a (gene 29412) (P43140 whole entry, looked up): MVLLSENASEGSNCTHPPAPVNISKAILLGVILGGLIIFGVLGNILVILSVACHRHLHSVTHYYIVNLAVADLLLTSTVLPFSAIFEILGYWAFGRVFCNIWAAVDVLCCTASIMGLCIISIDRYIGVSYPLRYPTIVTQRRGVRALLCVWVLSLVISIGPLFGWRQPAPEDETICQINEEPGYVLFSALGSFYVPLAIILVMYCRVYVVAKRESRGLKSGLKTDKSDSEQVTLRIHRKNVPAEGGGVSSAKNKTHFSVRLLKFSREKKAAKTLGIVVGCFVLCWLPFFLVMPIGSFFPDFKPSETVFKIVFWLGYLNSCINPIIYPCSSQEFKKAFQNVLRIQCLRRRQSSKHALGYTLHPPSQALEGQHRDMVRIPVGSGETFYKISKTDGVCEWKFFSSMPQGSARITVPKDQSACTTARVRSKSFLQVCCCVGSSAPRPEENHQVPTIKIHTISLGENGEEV
Procedure, shortened: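 Rat forebrain membranes; radioligand displacement read by filter-based scintillation counting 1 h after dosing. Primary screen in duplicate at 25 uM; hits (e.g. ≥30% inhibition) rerun as concentration–response to 50 uM max. Fitted versus DMSO.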

[2] = test system: 5-hydroxytryptamine receptor 2C (pig); test: NVS_GPCR_p5HT2C: NovaScreen (NVS) G Protein-Coupled Receptor Assay for pig Serotonin, 5-Hydroxytryptamine Receptor 2C (5HT2C) (AID 2283288)
Procedure, shortened: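 Pig choroid plexus membranes; radioligand competitive binding, filter-based scintillation counting, read 1 h after dosing. Primary screen in duplicate at 25 uM; actives then run as concentration series; loss of signal versus DMSO baseline.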

[3] = biological target: mouse Cholecystokinin, CCK1 Receptor (CCKA), Cckar (gene 12425) (UniProt O08786); test: NVS_GPCR_mCCKAPeripheral: NovaScreen (NVS) G Protein-Coupled Receptor Assay for mouse Cholecystokinin, CCK1 Receptor (CCKA) (AID 2283285)
Chain of mouse Cholecystokinin, CCK1 Receptor (CCKA), Cckar (gene 12425) (O08786 whole entry, looked up): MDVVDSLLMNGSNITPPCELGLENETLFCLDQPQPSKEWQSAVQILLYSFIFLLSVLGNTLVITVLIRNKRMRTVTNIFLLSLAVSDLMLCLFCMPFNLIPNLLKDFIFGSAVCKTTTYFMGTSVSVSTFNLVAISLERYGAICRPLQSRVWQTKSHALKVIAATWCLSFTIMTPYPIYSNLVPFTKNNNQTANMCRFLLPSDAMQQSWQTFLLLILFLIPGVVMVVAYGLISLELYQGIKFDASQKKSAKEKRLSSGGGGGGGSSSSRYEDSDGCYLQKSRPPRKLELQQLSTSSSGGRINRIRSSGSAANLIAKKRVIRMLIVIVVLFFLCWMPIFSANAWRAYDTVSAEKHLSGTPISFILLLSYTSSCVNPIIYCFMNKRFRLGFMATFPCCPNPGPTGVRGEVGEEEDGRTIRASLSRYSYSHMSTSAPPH
Procedure, shortened: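 Radioligand competitive displacement on mouse pancreatic membranes, 2 h incubation; filter-based scintillation counting, loss of signal versus DMSO. Single-concentration screen at 25 uM in duplicate, actives retested in concentration-response up to 50 uM.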

[4] = test system: rabbit Platelet Activating Factor Receptor (PAF), gene 100354046; test: NVS_GPCR_rabPAF: NovaScreen (NVS) G Protein-Coupled Receptor Assay for rabbit Platelet Activating Factor Receptor (PAF) (AID 2283287)
Procedure, shortened: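 Rabbit platelet membrane preparation; radioligand displacement read by filter-based scintillation counting 1 h after dosing, loss of signal versus DMSO. Primary screen in duplicate at 25 uM, actives followed up in concentration series.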

[5] = biological target: human Opioid Receptor Mu (Opiate Mu), OPRM1 (gene 4988) (UniProt P35372); test: NVS_GPCR_hOpiate_mu: NovaScreen (NVS) G Protein-Coupled Receptor Assay for human Opioid Receptor Mu (Opiate Mu) (AID 2283290);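 also: hits lower bound tracer signal versus DMSO meaning displacement of the ligand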
Chain of human Opioid Receptor Mu (Opiate Mu), OPRM1 (gene 4988) (P35372 whole entry, looked up): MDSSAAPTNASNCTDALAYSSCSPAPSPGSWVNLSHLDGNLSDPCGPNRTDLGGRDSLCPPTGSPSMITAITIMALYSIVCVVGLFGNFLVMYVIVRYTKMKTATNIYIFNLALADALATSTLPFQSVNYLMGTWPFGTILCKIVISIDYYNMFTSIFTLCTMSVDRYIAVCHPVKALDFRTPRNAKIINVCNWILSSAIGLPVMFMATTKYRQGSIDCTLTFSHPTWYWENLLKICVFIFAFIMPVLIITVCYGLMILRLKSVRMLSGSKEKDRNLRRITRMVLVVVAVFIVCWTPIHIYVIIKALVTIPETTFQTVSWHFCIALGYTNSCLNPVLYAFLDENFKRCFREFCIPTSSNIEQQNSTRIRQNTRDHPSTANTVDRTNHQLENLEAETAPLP
Procedure, shortened: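 CHO-derived receptor protein, cell-free; radioligand displacement, filtration + scintillation counting, read at 2.5 h. DMSO = negative control/baseline. Primary: 25 uM single conc, duplicate; secondary: concentration series.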

[6] = biological target: guinea pig Serotonin, 5-Hydroxytryptamine Receptor 4 (5HT4), HTR4 (gene 100135548) (UniProt O70528); test: NVS_GPCR_g5HT4: NovaScreen (NVS) G Protein-Coupled Receptor Assay for guinea pig Serotonin, 5-Hydroxytryptamine Receptor 4 (5HT4) (AID 2283294)
Chain of guinea pig Serotonin, 5-Hydroxytryptamine Receptor 4 (5HT4), HTR4 (gene 100135548) (O70528 whole entry, looked up): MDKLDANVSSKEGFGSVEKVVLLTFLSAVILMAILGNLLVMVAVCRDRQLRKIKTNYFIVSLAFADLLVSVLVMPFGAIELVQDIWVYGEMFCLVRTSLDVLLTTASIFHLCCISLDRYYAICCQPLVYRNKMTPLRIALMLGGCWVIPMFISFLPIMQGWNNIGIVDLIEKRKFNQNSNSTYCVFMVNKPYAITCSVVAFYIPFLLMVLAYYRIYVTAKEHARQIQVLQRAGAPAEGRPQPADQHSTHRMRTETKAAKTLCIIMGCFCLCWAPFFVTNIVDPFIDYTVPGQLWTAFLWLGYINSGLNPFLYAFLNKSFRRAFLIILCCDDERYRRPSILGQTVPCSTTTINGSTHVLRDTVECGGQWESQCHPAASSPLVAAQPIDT
Procedure, shortened: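 Guinea pig striatal membranes; radioligand competitive displacement, filtration and scintillation counting after 1 h. Primary screen in duplicate at 25 uM; actives then tested in concentration series; loss of binding signal fitted relative to DMSO.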

[7] = biological target: rat Serotonin, 5-Hydroxytryptamine Receptor 1 (5HT1), Non-Selective Binding, Htr1a (gene 24473) (UniProt P19327); test: NVS_GPCR_r5HT1_NonSelective: NovaScreen (NVS) G Protein-Coupled Receptor Assay for rat Serotonin, 5-Hydroxytryptamine Receptor 1 (5HT1), Non-Selective Binding (AID 2283286)
Chain of rat Serotonin, 5-Hydroxytryptamine Receptor 1 (5HT1), Non-Selective Binding, Htr1a (gene 24473) (P19327 whole entry, looked up): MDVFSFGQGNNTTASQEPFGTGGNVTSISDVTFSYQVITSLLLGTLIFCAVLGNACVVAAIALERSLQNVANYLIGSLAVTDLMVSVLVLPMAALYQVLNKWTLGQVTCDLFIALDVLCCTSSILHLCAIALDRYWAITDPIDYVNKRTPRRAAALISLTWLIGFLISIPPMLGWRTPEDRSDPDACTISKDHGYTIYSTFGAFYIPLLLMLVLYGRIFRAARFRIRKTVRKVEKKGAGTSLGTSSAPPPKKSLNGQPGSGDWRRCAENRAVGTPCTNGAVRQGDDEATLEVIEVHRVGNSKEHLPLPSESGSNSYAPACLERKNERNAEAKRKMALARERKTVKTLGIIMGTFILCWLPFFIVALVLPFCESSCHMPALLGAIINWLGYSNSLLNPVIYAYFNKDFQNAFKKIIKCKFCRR
Procedure: NVS_GPCR_r5HT1_NonSelective is a biochemical, single-readout assay that uses extracted gene-proteins from Rat cortical membranes in a tissue-based cell-free assay. Measurements were taken 1 hour after chemical dosing in a 48-well plate.NVS_GPCR_r5HT1_NonSelective is one of one assay component(s) measured or calculated from the NVS_GPCR_r5HT1_NonSelective assay. It is designed to make measurements of radioligand binding, a form of binding reporter, as detected with scintillation counting signals by Filter-based radiodetection technology.Data from the assay component NVS_GPCR_r5HT1_NonSelective was analyzed into 1 assay endpoint. This assay endpoint, NVS_GPCR_r5HT1_NonSelective, was analyzed in the positive analysis fitting direction relative to DMSO as the negative control and baseline of activity. Using a type of binding reporter, loss-of-signal activity can be used to understand changes in the binding as they relate to the gene Htr1a. Furthermore, this assay endpoint can be referred to as a primary readout, because the performed assay has only produced 1 assay endpoint. To generalize the intended target to other relatable targets, this assay endpoint is annotated to the gpcr intended target family, where the subfamily is rhodopsin-like receptor.
Binding assays used specific radioligands (tritiated, iodinated) with non-radioactive competitive displacement ligands in agonist or antagonist protocols (as indicated) and various reference compounds and inhibitors to titrate specific binding to receptors and transporters. Most enzyme assays (CYPs, kinases, phosphatases, proteases, HDACs) used recombinant protein and specific substrates (fluorescence mostly, some colorimetric and radioactive) and inhibitors, followed by a biochemical separation of substrate and product. All assays for the biochemical HTS were initially run in duplicate at a single concentration (10 uM for CYP450 assays and 25 uM for all others). Assay-chemical combinations meeting a pre-defined threshold (e.g., 30% inhibition and other criteria defined below) were then run in singleton concentration-response format with maximum concentration of 20 uM for CYPs and 50 uM for all others. Each assay was run with positive and negative controls, and concurrent controls on every plate. The follow-up (secondary) screen tested active chemical-pairs in concentration series, as well as a few additional assays not tested in the primary screen, some selected negative inactives, and several cases re-run in the concentration series for confirmatory purposes.

[8] = biological target: human Vasopressin 1A Receptor (V1A), AVPR1A (gene 552) (UniProt P37288); test: NVS_GPCR_hV1A: NovaScreen (NVS) G Protein-Coupled Receptor Assay for human Vasopressin 1A Receptor (V1A) (AID 2283284)
Chain of human Vasopressin 1A Receptor (V1A), AVPR1A (gene 552) (P37288 whole entry, looked up): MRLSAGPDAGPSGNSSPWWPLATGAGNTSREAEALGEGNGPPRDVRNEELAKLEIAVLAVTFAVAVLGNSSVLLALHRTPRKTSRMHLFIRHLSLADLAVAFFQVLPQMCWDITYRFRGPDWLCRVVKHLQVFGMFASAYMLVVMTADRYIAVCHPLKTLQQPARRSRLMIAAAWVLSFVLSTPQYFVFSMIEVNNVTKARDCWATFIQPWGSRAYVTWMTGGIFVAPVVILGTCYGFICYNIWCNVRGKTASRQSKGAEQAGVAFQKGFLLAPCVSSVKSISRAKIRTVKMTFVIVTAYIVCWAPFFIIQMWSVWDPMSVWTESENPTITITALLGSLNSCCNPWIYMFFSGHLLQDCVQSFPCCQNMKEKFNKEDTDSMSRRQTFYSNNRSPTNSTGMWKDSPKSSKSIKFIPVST
Procedure, shortened: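 Cell-free radioligand displacement on human platelet preparations, 1.5 h incubation, filter-based scintillation counting. Chemicals first tested in duplicate at 25 uM; actives then run in concentration-response up to 50 uM, loss of signal fitted against DMSO.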

[9] = biological target: guinea pig Bradykinin Receptor B2 (BK2), BDKRB2 (gene 100135486) (UniProt O70526); test: NVS_GPCR_gBK2: NovaScreen (NVS) G Protein-Coupled Receptor Assay for guinea pig Bradykinin Receptor B2 (BK2) (AID 2283292)
Chain of guinea pig Bradykinin Receptor B2 (BK2), BDKRB2 (gene 100135486) (O70526 whole entry, looked up): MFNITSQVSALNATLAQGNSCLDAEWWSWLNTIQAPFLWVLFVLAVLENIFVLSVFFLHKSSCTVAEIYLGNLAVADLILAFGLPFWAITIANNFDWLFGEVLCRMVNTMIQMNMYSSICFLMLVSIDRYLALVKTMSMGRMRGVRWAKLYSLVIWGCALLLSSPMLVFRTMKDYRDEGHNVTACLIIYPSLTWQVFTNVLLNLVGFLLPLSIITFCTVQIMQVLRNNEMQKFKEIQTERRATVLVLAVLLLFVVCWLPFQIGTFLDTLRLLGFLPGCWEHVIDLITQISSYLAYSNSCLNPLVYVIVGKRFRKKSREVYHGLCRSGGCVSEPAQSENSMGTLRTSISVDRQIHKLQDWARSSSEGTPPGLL
Procedure, shortened: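 Radioligand displacement on guinea pig ileum membranes for 1 h, read by filter-based scintillation counting; loss of signal relative to DMSO. Compounds were screened in duplicate at 25 uM, and those passing the threshold were retested in concentration-response up to 50 uM.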

[10] = biological target: mouse Cholecystokinin, CCK2 Receptor (CCKB), Cckbr (gene 12426) (UniProt P56481); test: NVS_GPCR_mCKKBCentral: NovaScreen (NVS) G Protein-Coupled Receptor Assay for mouse Cholecystokinin, CCK2 Receptor (CCKB) (AID 2283293)
Chain of mouse Cholecystokinin, CCK2 Receptor (CCKB), Cckbr (gene 12426) (P56481 whole entry, looked up): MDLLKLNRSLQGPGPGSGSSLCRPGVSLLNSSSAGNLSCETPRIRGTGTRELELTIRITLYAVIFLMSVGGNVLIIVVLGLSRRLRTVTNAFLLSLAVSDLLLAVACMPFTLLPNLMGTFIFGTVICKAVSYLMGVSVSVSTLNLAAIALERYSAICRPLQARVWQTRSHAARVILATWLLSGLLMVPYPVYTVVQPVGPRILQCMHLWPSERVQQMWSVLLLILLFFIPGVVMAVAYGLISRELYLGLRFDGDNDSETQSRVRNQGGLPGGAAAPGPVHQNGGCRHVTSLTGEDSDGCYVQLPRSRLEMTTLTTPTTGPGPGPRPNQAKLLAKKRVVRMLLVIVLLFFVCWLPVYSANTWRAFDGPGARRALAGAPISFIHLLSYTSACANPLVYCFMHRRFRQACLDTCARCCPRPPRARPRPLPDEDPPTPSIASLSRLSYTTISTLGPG
Procedure: NVS_GPCR_mCKKBCentral is a biochemical, single-readout assay that uses extracted gene-proteins from Mouse forebrain membranes in a tissue-based cell-free assay. Measurements were taken 2 hours after chemical dosing in a 96-well plate.NVS_GPCR_mCKKBCentral is one of one assay component(s) measured or calculated from the NVS_GPCR_mCKKBCentral assay. It is designed to make measurements of radioligand binding, a form of binding reporter, as detected with scintillation counting signals by Filter-based radiodetection technology.Data from the assay component NVS_GPCR_mCKKBCentral was analyzed into 1 assay endpoint. This assay endpoint, NVS_GPCR_mCKKBCentral, was analyzed in the positive analysis fitting direction relative to DMSO as the negative control and baseline of activity. Using a type of binding reporter, loss-of-signal activity can be used to understand changes in the binding as they relate to the gene Cckbr. Furthermore, this assay endpoint can be referred to as a primary readout, because the performed assay has only produced 1 assay endpoint. To generalize the intended target to other relatable targets, this assay endpoint is annotated to the gpcr intended target family, where the subfamily is rhodopsin-like receptor. […]

Cc1ccc(C)c(O)c1
outcome [1]: inactive

COC(=O)c1c(Cl)c(Cl)c(C(=O)OC)c(Cl)c1Cl
outcome [2]: inactive

O=P(OC(CCl)CCl)(OC(CCl)CCl)OC(CCl)CCl
outcome [3]: inactive | AC50 [4]: 8.52 µM (active) | outcome [2]: inactive

O=C(CCCCCCCCc1cccnc1)N1CCC(C=C(c2ccccc2)c2ccccc2)CC1
AC50 [5]: 24.7 µM (active)

COc1ccc(-n2nc(C(F)F)cc2-c2ccc(S(C)=O)cc2)cc1 (stereo not given)
AC50 [4]: 11.5 µM (active)

Oc1ccc2c(c1)-c1ccccc1C2
AC50 [2]: 4.27 µM (active) | AC50 [6]: 6.87 µM (active)

Cc1[nH]cnc1C[C@H]1CCc2c(C)c3ccccc3n2C1=O
outcome [7]: inactive | AC50 [4]: 0.958 µM (active) | AC50 [2]: 0.116 µM (active) | AC50 [1]: 3.15 µM (active) | AC50 [5]: 6.29 µM (active) | AC50 [6]: 6.64 µM (active)

CCOC(=O)c1ccc(C2CCC(NC[C@H](O)COc3ccc(O)c(NS(C)(=O)=O)c3)CC2)cc1 (stereo not given in full)
AC50 [2]: 19.5 µM (active) | outcome [5]: inactive | AC50 [6]: 2.57 µM (active)

CC(C)(O)c1coc(S(=O)(=O)NC(=O)Nc2c3c(cc4c2CCC4)CCC3)c1
AC50 [2]: 25 µM (active)

CC1=CC(=O)CC(C)(C)C1
AC50 [8]: 18.5 µM (active)

CCN(C(=O)c1cc(C)cc(OC[C@H](C)Nc2ccncc2)c1)C(C)C
AC50 [1]: 13.4 µM (active) | AC50 [6]: 3.35 µM (active)

Fc1ccccc1[C@@H](F)COC1CCC(Nc2ncnc3[nH]ncc23)CC1 (stereo not given in full)
AC50 [2]: 7.93 µM (active)

CCOc1cccc(-n2cc(C(=O)N3CCN(c4cc(C(=O)O)c5ccccc5c4)CC3)nc2-c2ccc(C)cc2)c1
AC50 [3]: 0.00589 µM (active) | AC50 [5]: 23.8 µM (active)

CCOC(=O)COc1ccc2c(c1)CC(NCC(O)c1cccc(Cl)c1)CC2 (stereo not given)
AC50 [2]: 13.2 µM (active) | AC50 [5]: 5.18 µM (active)

CN(C)c1ccc(N=NS(=O)(=O)O)cc1
AC50 [1]: 23.8 µM (active)

CCn1nc(Cc2ccccc2)cc1C1CCN(C[C@H]2C[C@H](N(C)[C@@H](C(=O)O)C(C)C)C[C@@H]2c2cccc(F)c2)CC1
AC50 [5]: 8.81 µM (active) | AC50 [6]: 25 µM (active)

CCCCCCc1ccc(O)cc1O
AC50 [2]: 16.7 µM (active) | outcome [5]: inactive | AC50 [6]: 36.6 µM (active)

COc1ccc(/C=C/S(=O)(=O)NC(=O)c2ccc(C)cc2Cl)cc1
AC50 [3]: 22.7 µM (active)

Cn1c(=O)c2c(ncn2C)n(C)c1=O
outcome [2]: inactive

CCC(C)(C)C(=O)O[C@H]1C[C@@H](C)C=C2C=C[C@H](C)[C@H](CC[C@@H]3C[C@@H](O)CC(=O)O3)[C@H]21
outcome [5]: inactive

CC(C)=CCCC(C)CCO (stereo not given)
outcome [5]: inactive

COCCOc1cc2cc(C(=O)NC3CCN(C(C)C)CC3)n(CC(=O)Nc3ccc(Cl)cn3)c2cn1
outcome [9]: inactive

Nc1ccc(Nc2ccccc2)cc1
AC50 [1]: 32.3 µM (active) | AC50 [6]: 31.6 µM (active)

CCc1cc(SCc2sc(-c3ccc(C(F)(F)F)cc3)nc2CN2CCN(c3ccc(OC)cc3)CC2)ccc1OCC(=O)O
AC50 [3]: 7.03 µM (active) | outcome [1]: inactive | AC50 [5]: 4.54 µM (active) | AC50 [10]: 35.3 µM (active)

CNS(=O)(=O)c1cc(C(=O)N2CCC(CCN3C4CCC3CC(n3c(C)nc5ccccc53)C4)(c3cccc(F)c3)CC2)c(Cl)cc1F (stereo not given)
AC50 [4]: 1.33 µM (active) | AC50 [1]: 1.92 µM (active) | AC50 [5]: 4.96 µM (active) | outcome [10]: inactive | outcome [6]: inactive

On1ccccc1=S
AC50 [7]: 16.2 µM (active) | outcome [5]: inactive

CC[C@H]1OC(=O)[C@H](C)[C@@H](O[C@H]2C[C@@](C)(OC)[C@@H](O)[C@H](C)O2)[C@H](C)[C@@H](O[C@@H]2O[C@H](C)C[C@H](N(C)C)[C@H]2O)[C@](C)(O)C[C@@H](C)C(=O)[C@H](C)[C@@H](O)[C@]1(C)O
outcome [1]: inactive

Cn1c(=O)cc(Oc2ccc(F)cc2F)c2cnc(NCC(C)(C)O)nc21
AC50 [3]: 11.3 µM (active)

COc1cccc(-c2ccc(/C=C\CN3CCCCCC3)cc2Cl)c1
AC50 [2]: 11.8 µM (active) | AC50 [1]: 15.2 µM (active) | AC50 [5]: 12.3 µM (active) | AC50 [6]: 12.1 µM (active)

Cc1ccc(O)cc1
AC50 [8]: 22.1 µM (active)

Cc1ccc(N)cc1O
outcome [4]: inactive

O=C(OC[C@H]1O[C@@H](OC(=O)c2cc(O)c(O)c(OC(=O)c3cc(O)c(O)c(O)c3)c2)[C@H](OC(=O)c2cc(O)c(O)c(OC(=O)c3cc(O)c(O)c(O)c3)c2)[C@@H](OC(=O)c2cc(O)c(O)c(OC(=O)c3cc(O)c(O)c(O)c3)c2)[C@@H]1OC(=O)c1cc(O)c(O)c(OC(=O)c2cc(O)c(O)c(O)c2)c1)c1cc(O)c(O)c(OC(=O)c2cc(O)c(O)c(O)c2)c1
AC50 [3]: 12 µM (active)

O=c1[nH]c2ccc(S(=O)CCN3CCC(Cc4ccc(F)cc4)CC3)cc2o1 (stereo not given)
outcome [7]: inactive | AC50 [1]: 1.07 µM (active)

CCCN(C1CCN(C(=O)C2CCNCC2)CC1)[C@@H]1CCc2ccc(OC)cc2C1
AC50 [7]: 8.67 µM (active) | AC50 [1]: 16.1 µM (active) | AC50 [6]: 8.99 µM (active)

CC[C@H]1CC[C@H](NCc2cc3c(cc2OC)[C@H]2C[C@H]2C(=O)N3C)[C@H](c2ccccc2)N1
AC50 [1]: 17.5 µM (active) | AC50 [5]: 5.7 µM (active) | AC50 [6]: 14.2 µM (active)

O=C(O)CC(O)C(=O)O (stereo not given)
outcome [2]: inactive | outcome [5]: inactive
